# Measured values from PubChem BioAssay (NCATS).
# Records with an inconclusive call do not appear. A number with no mark means an inactive call. The source made the active and inactive calls. Calls come from the whole dose curve; as a rule, active = well fitted inhibition curve with a large enough effect; inconclusive = small, poorly fitted or top-dose-only effect; inactive = flat fitted curve, though single readings scatter.
# System: TAB113
# Experiment: qHTS profiling for inhibitors of Plasmodium falciparum proliferation (AID 504749)
# Settings: P. falciparum in erythrocytes, SYBR Green DNA, 72 h; series mostly up to 28.7 µM
# Procedure, shortened: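 Fluorescence of SYBR Green-bound parasite DNA, read at 485/535 nm, served as the growth measure. Infected erythrocytes were cultured with compound 72 h; artemisinin (0.29 uM) and DMSO wells defined the normalization range.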
# Note: nearly all actives have a fitted effect of over 60% in size.
# Potency is the fitted concentration of half-maximal effect.
row,SMILES,Potency
1,CC(C)N=c1cc2n(-c3ccc(Cl)cc3)c3ccccc3nc-2cc1Nc1ccc(Cl)cc1,inactive
2,COC(=O)[C@H]1[C@H]2C[C@@H]3c4[nH]c5ccccc5c4CCN3C[C@H]2C[C@@H](OC(=O)c2cc(OC)c(OC)c(OC)c2)[C@@H]1OC,0.282 µM (active)
3,O=C(O)c1cc(=O)c2c3nc4ccccc4oc-3cc(=O)c2[nH]1,inactive

# System: KB-3-1
# Experiment: Cytotoxic Profiling of Annotated Libraries Using Quantitative High-Throughput Screening (AID 1296008); for max response: % is set by controls: 0 for no effect and ±100 for the full control effect
# Settings: Five cell lines viability, CellTiter-Glo ATP luminescence, 48-72 h; max response: stronger effect = lower value
# Procedure, shortened: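 Compounds were pin-transferred onto cells and incubated 48 or 72 hr at 37 degree Celsius, 95% humidity. CellTiter-Glo was added, plates sat 10 min at room temperature, then ATP-coupled luminescence was imaged as the viability read-out.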
SMILES,max response [%],Potency
CC(C)N=c1cc2n(-c3ccc(Cl)cc3)c3ccccc3nc-2cc1Nc1ccc(Cl)cc1,6.76,–
CCCCC(=O)OCC(=O)[C@]1(O)Cc2c(O)c3c(c(O)c2[C@@H](O[C@H]2C[C@H](NC(=O)C(F)(F)F)[C@H](O)[C@H](C)O2)C1)C(=O)c1c(OC)cccc1C3=O,–,8.2 µM (active)
CC1(C)O[C@@H]2C[C@H]3[C@@H]4CCC5=CC(=O)C=C[C@]5(C)[C@H]4[C@@H](O)C[C@]3(C)[C@]2(C(=O)CO)O1,-0.986,–
C=C(NC(=O)C(=C)NC(=O)c1csc(C2=N[C@@H]3c4csc(n4)[C@H]4NC(=O)c5csc(n5)[C@H]([C@](C)(O)[C@@H](C)O)NC(=O)[C@H]5CSC(=N5)C(=CC)NC(=O)C([C@@H](C)O)NC(=O)c5csc(n5)[C@]3(CC2)NC(=O)[C@H](C)NC(=O)C(=C)NC(=O)[C@H](C)NC(=O)C([C@@H](C)CC)NC2C=Cc3c([C@H](C)O)cc(nc3C2O)C(=O)O[C@@H]4C)n1)C(N)=O (stereo partly drawn),-16.7,–
CC(=O)N[C@@H](CC(=O)N[C@@H](CCC(=O)O)C(=O)O)C(=O)O,-12.8,–
